Consider twelve compounds from PubChem BioAssay (NCI).

The panel holds about 83,000 compounds, 20% with a hit somewhere; the sample as a whole holds those more often.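 Values shown are percent growth following 48 h exposure of cells in 96-well plates to a single concentration of compound; below 10 was considered active.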 Calls of active or inactive are those of the source.

In the assay the test system is OVCAR-4 ovarian. Nature of the assay: NCI-60 one-dose screen, 48 h (100 = growth as untreated, 0 = no growth, -100 = all killed). The settings on record: 10 µM unless noted.
Take `COC(=O)c1ccc2[nH]c(O)c(C(=Nc3ccc(N(C)C(=O)CN4CCN(C)CC4)cc3)c3ccc([N+](=O)[O-])cc3)c2c1`: the growth is 46.9% (inactive).
Regarding `O=C1OC(c2ccc(-c3ccccc3)cc2)=C/C1=C/c1c2ccccc2cc2ccccc12`, the growth was 95.7% (inactive).
The result for `O=C(O)c1ccc(-c2nn(-c3ccc(C(=O)O)cc3)cc2CNc2ccc(Br)cc2)cc1` reads 104% (inactive).
`O=C(N/N=C\c1ccc(-c2ccc(Br)cc2)o1)c1cc2oc(-c3cccc(C(F)(F)F)c3)cc2[nH]1`: the growth is 106% (inactive).
As to `COC(=O)c1ccc2[nH]c(O)c(C(=Nc3ccc(N(C)C(=O)CN4CCN(C)CC4)cc3)c3ccc(N)cc3)c2c1`, the growth is 73.7% (inactive).
Under `COC(=O)c1ccc(C(=Nc2ccc(N(C)C(=O)CN3CCN(C)CC3)cc2)c2c(O)[nH]c3ccc(C(=O)OC)cc23)cc1` stands 38.3% (inactive); under `Cc1ccc(C(C)C)c(OCc2ccc(C(=O)N/N=C/c3cccc(O)c3O)cc2)c1`, 27.8% (inactive); under `O=C1Nc2c(c(=O)n(-c3ccccc3)c3ccccc23)C(c2ccc(Cl)cc2)N1` (configuration not stated), 105% (inactive).
Under `O=c1c2c(c3ccccc3n1-c1ccccc1)NC(=S)NC2c1ccccc1` (configuration not stated) stands 79.5% (inactive); under `COC(=O)c1ccc2[nH]c(O)c(C(=Nc3ccc(N(C)C(=O)CN4CCN(C)CC4)cc3)c3ccc(CCO)cc3)c2c1`, 56.6% (inactive).
Under `CCCCn1c(Cc2ccc(OC)cc2)nc2cc(OC)c(OC)cc2c1=O` stands 73.6% (inactive); under `Cc1[nH]n(C(=S)Nc2nc3cc(Cl)c(F)cc3s2)c(=O)c1N=Nc1ccc(F)c(Cl)c1`, 91.5% (inactive).
